# Screening data deposited in PubChem BioAssay by several laboratories.
# The list is not random: actives were taken first. Their share in the collection is about 3.5%.
# C8 TRAIL sens: sensitizes caspase-8 expressing cells to TRAIL | NB7+C8 cells + TRAIL, ATPlite viability luminescence | inhibition (viability loss, TRAIL sensitization), % at 10 µM | hit rate 1% among 360,000;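 active = compounds causing at least 50% loss of cell viability in the single-dose screen, relative to plate controls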
# PPC-1+TRAIL kill: PPC-1 cancer cell killing with TRAIL present; AID 1443; cell killing (% activity), % at 4 µM or 5 µM; PPC-1 cells + TRAIL, ATPLite viability luminescence; hit rate 0.41% among 220,000;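 active = cell killing above 50% in the first pass at 4 µM, then a duplicate retest at 5 µM averaging 50% or more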;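 note: plate controls were cells with TRAIL plus DMSO for no effect and medium-only wells lacking cells for full effect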
# TWEAK-Fn14 inh: inhibitors of TWEAK-Fn14 interaction signaling; TWEAK-stimulated Fn14 reporter cells, luciferase luminescence, 8 h; hit rate 2% among 360,000; inhibition, % at 10 µM; in the data active = inhibition above about 50%
# Platelet DG rel: modulates dense granule release in human platelets | human platelet-rich plasma, SFLLRN dense granule ATP release, luminescence | inhibition, %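 (compounds screened at 7.5 µM in platelet-rich plasma)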 | hit rate 0.22% among 300,000;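 active = mean replicate score, as percent of positive control, at or above 50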
# TROY signal inh: inhibitors of TROY-dependent NF-kB signaling | Q293 LMP1-TROYcd NF-kB luciferase reporter, 4 h | inhibition, % at 10 µM | hit rate 0.98% among 360,000 | AID 1347056;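 active = compounds whose plate-normalised and pattern-corrected inhibition of the luciferase reporter signal at the single screening dose is 50% or more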
# HSP90 inh: inhibitors of HSP90 luciferase refolding in rabbit reticulocyte lysate | luciferase refolding luminescence, 3 h | inhibition, % at 5.6 µM | hit rate 0.91% among 290,000 | AID 1789;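 active = inhibition above the screen-wide mean plus 3 SD, computed separately per campaign, cut at about 16% in these data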;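 note: 0% = DMSO wells and 100% = 60 µM geldanamycin wells; inhibitors lower the luminescence because luciferase stays unfolded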
# The depositor's hits bear a star; / = not tested or not shown.
SMILES,C8 TRAIL sens,PPC-1+TRAIL kill,TWEAK-Fn14 inh,Platelet DG rel,TROY signal inh,HSP90 inh
Cc1ccc(N(CC(=O)N2CCN(c3ccccc3F)CC2)S(=O)(=O)c2c(C)noc2C)cc1,-15,/,-8,-16,-7,3
COc1cc(OC)cc(-c2cc3nc(C)c(CCC(=O)O)c(C)n3n2)c1,4,-8,90*,/,58*,25*
Cc1nc(Nc2ccccc2)sc1-c1ccccc1,66*,33,39,10,-16,-5
COc1ccc(CC2C(=O)NC(C)C(=O)N(C)C3Cc4ccc(cc4)Oc4cc(ccc4O)CC(C(=O)NC(C)C(=O)NC(C)C(=O)N2C)N(C)C3=O)cc1 (stereo not given),66*,/,101*,/,84*,/
CCc1cc(-c2nnn(-c3cc(C(C)C)ccc3C)c2CC)ccc1-c1cn(CCc2c[nH]c3ccccc23)nn1,18,/,-3,/,2,/
Cc1ccc2nc(-c3ccc(NC(=O)COC(=O)c4ccc(Br)o4)cc3)sc2c1,75*,50,59*,/,7,0
CCc1ccc(OCC(=O)NC(NC(=S)Nc2ccccc2C)C(Cl)(Cl)Cl)cc1 (stereo not given),26,5,44,-13,51*,-3
CCOC(=O)/C(=N/Nc1ccc(OC)cc1)Sc1nnc(CCc2ccccc2)n1-c1ccccc1,2,0,51*,-4,68*,0
COCC(=O)N1CCCC(CNS(=O)(=O)c2ccc(OC)cc2)C1 (stereo not given),-2,-15,-9,-4,71*,2
COc1ccc(-c2nc(SCC(=O)Nc3cccc(S(N)(=O)=O)c3)n[nH]2)cc1,62*,/,-9,/,-22,/
CCC(=O)c1ccc(/C=C/c2nc3ccccc3n2C)o1,51*,8,-32,19,-57,9
CSc1nnc(SCC(=O)N(C)c2c(N)n(Cc3ccccc3)c(=O)[nH]c2=O)s1,-2,/,1,14,-5,/
CCn1c(NCc2ccc(N(C)C)cc2)nc2ccccc21,19,13,-3,1,-22,2
CCCn1c(=S)[nH]c2cc(C(=O)N3CCCC(C(=O)OCC)C3)ccc2c1=O (stereo not given),10,7,55*,9,16,3
CNC(=O)C[C@H]1C(=O)N(CCc2ccccc2)C[C@@H]1CSC,-19,/,-22,/,-2,/
COc1ccc(-c2cn3cc(C)ccc3n2)cc1Br,75*,87*,45,10,-7,8
CCSc1nc(COC(=O)NC)c(COC(=O)NC)n1C,-7,/,-7,/,20,/
CC(=O)c1c(O)cc(O)c(C(C)=O)c1O,2,3,-28,-3,59*,/
O=C(OCCOc1cccc(Cl)c1)C1CCN(S(=O)(=O)c2ccccc2)CC1,0,/,-13,-16,2,3
CC(C)n1c(/C=C/c2ccccc2)nc2ccccc21,52*,33,-18,6,-82,3
O=C(O)CCC(=O)N1CCN(c2ncccn2)CC1,-2,4,10,-3,11,4
O=S(=O)(NC(=S)c1ccccc1)c1ccccc1,-16,/,-20,-8,1,/
CC(C)(C)c1ccc(C(=O)O)c(C(=O)c2ccc(C(=O)O)cc2)c1,5,6,-18,15,-11,2
c1ccc(-c2noc(-c3ccno3)n2)nc1,5,15,0,1,-36,-2
Cc1ccccc1NC(=O)CCN1C(=O)CSC1=O,8,17,-6,-3,-3,-1
SMILES,C8 TRAIL sens,PPC-1+TRAIL kill,TWEAK-Fn14 inh,Platelet DG rel,TROY signal inh,HSP90 inh
CCOCCCNC(=O)c1cccc(OC2CCN(S(C)(=O)=O)CC2)c1,-10,/,-5,2,-49,-2
C=CC(=O)N1C/C(=C/c2ccccc2)C(=O)/C(=C\c2ccccc2)C1,92*,/,105*,/,73*,/
CC(=O)OCCNc1cc(N2CCN(C)CC2)c2noc3c2c1C(=O)c1ccccc1-3,2,-1,-8,/,-16,0
O=C(Nc1ccc(F)c(F)c1)c1ccc2c(c1)OCO2,19,12,-18,9,-45,0
COC(=O)CCC(C(=O)CN1C(=O)c2ccccc2C1=O)N1C(=O)c2ccccc2C1=O (stereo not given),-3,/,-8,/,-1,/
Cn1ncc(C(N)=O)c1NC(=S)NC(=O)c1ccc(Br)o1,-1,-3,1,10,-7,0
O=C(c1ccccc1F)N1CCN(c2ccc([N+](=O)[O-])c(NCc3cccnc3)c2)CC1,16,16,72*,-2,15,-1
CC(NC(=O)CN(C)S(=O)(=O)c1ccc(Br)s1)c1ccccc1 (stereo not given),-2,/,-7,9,-18,2
O=C(CCc1ccccc1)c1ccc2c(c1)OCCCO2,6,4,1,6,-64,-4
O=C(CC(c1ccccc1)c1ccccc1)Nc1ccc2c(c1)OCCO2,-3,25,52*,6,22,5
COCCCn1cc(CN2CC(N3CCN(Cc4ccccc4F)CC3)CS2(=O)=O)nn1 (stereo not given),-1,/,-2,/,-4,/
Cc1ccc(Cc2c(C3CCCCC3)nc3c4ccccc4ccn23)cc1,8,/,60*,/,69*,/
O=S(=O)(c1cnc(Cl)c(Cl)c1)N1CCCc2ccccc21,0,43,25,8,-7,3
C=CCC[C@@H](Cc1ccc(F)cc1)C(=O)OC[C@@H](NC(=O)[C@@H](CC=C)CC(=O)N(CCO)Cc1ccccc1)c1ccccc1,19,/,43,/,30,/
CCCNc1ncnc2c1cnn2-c1ccc(OC)cc1,/,/,/,/,/,9
c1coc(-c2cc3nc(NC4CCCCC4)ccn3n2)c1,11,/,13,/,1,/
O=C1OC(/C(=C\Nc2cc(Cl)ccc2O)[N+](=O)[O-])c2ccccc21 (stereo not given),-4,10,34,1,5,38*
C=CCn1c2ccccc2c(=O)c2cc(C#CC[C@@H](C)O)ccc21,53*,/,-132,/,-122,/
Fc1ccc(-c2nnc(-c3ccc(Cl)cc3Cl)o2)cc1,86*,/,56*,4,-20,0
CC1(C)N=C(N)N=C(N)N1c1ccc(OCC(=O)N2CCOCC2)c(Cl)c1,83*,/,6,/,-11,/
Cc1ccc(C(C)C)c(OCC(=O)NNCC(=O)Nc2cccc(F)c2)c1,-12,/,1,/,-10,/
Cc1c(C(=O)Nc2cccc([N+](=O)[O-])c2)csc1-c1ccccc1,57*,12,-26,8,-34,-2
C=C(C(=O)c1ccccc1)C(C)C(=C)C(=O)c1ccccc1,-3,12,94*,6,1,4
CCC(c1ccc(O)cc1)C(CC)c1ccc(O)cc1 (stereo not given),-2,/,4,/,52*,/
Cc1cc2c(=O)n(Cc3ccco3)c(SCC(=O)c3ccc(Cl)s3)nc2s1,14,19,54*,-4,11,6
Cc1nn(C(=O)CN2C(=O)c3ccccc3C2=O)c(C)c1Br,9,15,95*,0,/,1
C[C@@H]1CN([C@@H](C)CO)C(=O)CCCn2nncc2CO[C@@H]1CN(C)C(=O)Nc1ccc(C(F)(F)F)cc1,2,/,13,/,1,/
